Assay results from PubChem BioAssay (Tox21).
Results filed as inconclusive are left out. Activity calls are given as the source filed them. Unless noted, the call rests on the fitted dose curve.

Experiments:
[1] = qHTS assay to identify small molecule antagonists of the vitamin D receptor (VDR) signaling pathway - cell viability counter screen (AID 743225; active means well fitted curve in the direction sought with a large enough effect in the repeat runs; an effect the other way counts as inactive or inconclusive; further: on the % scale 0 is the no-effect control and ±100 the full control effect; nearly all actives have a fitted effect of over 50% in size); details: VDR-bla HEK293T viability, CellTiter-Glo luminescence, 16 h; series mostly up to 61 µM
Procedure, shortened: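 VDR-bla HEK 293T cells, 4 h pre-incubation at 37C, then compound plus 1-alpha,25-dihydroxyvitamin D3 (3 nM final) for 16 h. After the beta-lactamase FRET read, CellTiter-Glo was added to the same wells; luminescence after 30 min at room temperature.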

[2] = qHTS assay to identify small molecule agonists of the NFkB signaling pathway (AID 1159509; active means well fitted curve in the direction sought with a large enough effect in the signal ratio in the repeat runs, not every such curve was filed as active; the % refers to the signal ratio; further: on the % scale 0 is the no-effect control and ±100 the full control effect); details: NFkB-bla ME-180 cells, beta-lactamase FRET ratio, 5 h; series mostly up to 61 µM
Procedure, shortened: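 Agonist activity was read as beta-lactamase-driven FRET change (460 and 530 nm emission, 405 nm excitation) following 1.5 hr substrate loading at room temperature. Beforehand, ME-180 NFkB-bla reporter cells were treated with compounds for 5 hr at 37 C.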

[3] = qHTS assay to identify small molecule agonists of the NFkB signaling pathway - cell viability counter screen (AID 1159515); details: NFkB-bla ME-180 viability, CellTiter-Glo luminescence, 5 h; series mostly up to 61 µM; further: on the % scale 0 is the no-effect control and ±100 the full control effect; nearly all actives have a fitted effect of over 55% in size
Procedure, shortened: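 Read by CellTiter-Glo luminescence (30 min, room temperature) in the wells also used for the beta-lactamase FRET read. ME-180 NFkB-bla cells at 2,000 per well were plated overnight, then exposed to compound for 5 hr at 37 C.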

[4] = qHTS assay to identify small molecule agonists of the endoplasmic reticulum stress response signaling pathway (AID 1159516; active means well fitted activation curve with a large enough effect in the signal ratio in the repeat runs, not every such curve was filed as active; the % refers to the signal ratio; further: on the % scale 0 is the no-effect control and ±100 the full control effect); details: ESRE-bla HeLa, ER stress beta-lactamase reporter, 5 h; series mostly up to 61 µM
Procedure, shortened: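 Ratiometric FRET readout (405 nm excitation; 460 and 530 nm emission) of a beta-lactamase gene driven by the ER stress response element, after 2 hr substrate loading. HeLa ESRE-bla cells were seeded overnight and treated with compounds for only 5 hr at 37 C.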

[5] = qHTS assay to identify small molecule agonists of the endoplasmic reticulum stress response signaling pathway - cell viability counter screen (AID 1159517); details: ESRE-bla HeLa viability, CellTiter-Glo luminescence, 5 h; series mostly up to 61 µM; further: on the % scale 0 is the no-effect control and ±100 the full control effect; nearly all actives have a fitted effect of over 50% in size
Procedure, shortened: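 Cpd-treated ESRE-bla HeLa (5 hr, 37 C) → LiveBLAzer 2 hr RT → CellTiter-Glo 30 min RT → luminescence.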

[6] = qHTS assay to identify small molecule antagonists of the retinoid-related orphan receptor gamma (ROR-gamma) signaling pathway - cell viability counter screen (AID 1159520; active means well fitted curve in the direction sought with a large enough effect in the repeat runs; an effect the other way counts as inactive or inconclusive; further: on the % scale 0 is the no-effect control and ±100 the full control effect; nearly all actives have a fitted effect of over 50% in size); details: Tet-on RORgamma CHO cells viability, ATP luminescence, 16 h; series mostly up to 92.4 µM
Procedure, shortened: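 Tet-on ROR gamma CHO cells (1,000/well) were plated 4 hr, given compounds in DMSO for 2 hr at 37 C, then induced with 1 uM final doxycycline for 16 hr. Viability was read as ATP by CellTiter-Glo luminescence after 30 min.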

[7] = qHTS assay to identify small molecule agonists of the AP-1 signaling pathway - cell viability counter screen (AID 1159525); details: ME-180 AP-1-bla cells viability, ATP luminescence, 5 h; series mostly up to 76.8 µM; further: nearly all actives have a fitted effect of over 55% in size
Procedure, shortened: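 Each titration point was normalised to DMSO and tetra n-octyl ammonium bromide controls. The read was Cell Titer Glo luminescence after 30 min at RT, following 5 h compound exposure of ME-180 AP-1-bla cells at 37 °C.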

[8] = qHTS assay to identify small molecule agonists of the AP-1 signaling pathway (AID 1159526); details: ME-180 (cervical carcinoma) AP-1-bla reporter, beta-lactamase FRET ratio, 5 h; series mostly up to 76.8 µM; further: on the % scale 0 is the no-effect control and ±100 the full control effect
[9] = biological target: Retinoic acid receptor RXR-alpha (Homo sapiens) (UniProt P19793); assay: qHTS assay to identify small molecule agonists of the RXR signaling pathway (AID 1159527); details: HEK293T RXRa-UAS-bla, beta-lactamase ratio, 16 h; series mostly up to 76.8 µM; further: on the % scale 0 is the no-effect control and ±100 the full control effect; nearly all actives have a fitted effect of over 35% in size
Retinoic acid receptor RXR-alpha (Homo sapiens), sequence (P19793 whole entry, looked up): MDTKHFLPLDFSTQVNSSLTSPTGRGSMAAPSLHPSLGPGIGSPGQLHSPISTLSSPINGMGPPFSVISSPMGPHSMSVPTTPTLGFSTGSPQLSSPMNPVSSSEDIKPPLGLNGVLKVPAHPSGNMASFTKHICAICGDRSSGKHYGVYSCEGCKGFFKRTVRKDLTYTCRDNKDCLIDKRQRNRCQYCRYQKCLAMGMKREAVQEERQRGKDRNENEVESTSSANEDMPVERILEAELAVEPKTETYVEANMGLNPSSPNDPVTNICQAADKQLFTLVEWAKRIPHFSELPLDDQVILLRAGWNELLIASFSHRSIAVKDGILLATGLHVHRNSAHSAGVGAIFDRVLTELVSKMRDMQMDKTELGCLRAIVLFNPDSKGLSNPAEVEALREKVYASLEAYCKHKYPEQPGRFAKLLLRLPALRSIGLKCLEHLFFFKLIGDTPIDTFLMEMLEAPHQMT
Procedure, shortened: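 GeneBLAzer RXR-alpha-UAS-bla HEK 293T cells in medium with 2% charcoal-stripped FBS, pre-incubated 5 hr at 37 C, then exposed to compounds 16 hr. Beta-lactamase reporter read by FRET substrate, 2 hr room temperature, 460/530 nm emission.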

[10] = biological target: Nuclear receptor ROR-gamma (Homo sapiens) (UniProt P51449); assay: qHTS assay to identify small molecule antagonists of the retinoid-related orphan receptor gamma (ROR-gamma) signaling pathway (AID 1159521; active means well fitted curve in the direction sought with a large enough effect in the repeat runs; an effect the other way counts as inactive or inconclusive;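 further: CHO cells with doxycycline inducible ROR-gamma driving an RORE luciferase reporter; top concentration of the series differs between compounds; on the % scale 0 is the no-effect control and ±100 the full control effect; nearly all actives have a fitted effect of over 50% in size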); details: Tet-on RORgamma CHO cells, RORE-luciferase, 16 h; series mostly up to 92.4 µM
Procedure, shortened: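 Tet-on RORγ CHO cells carrying a ROR response element–luciferase reporter were pretreated with compounds for 2 h, then induced with 1 uM (final) doxycycline hyclate for 16 h at 37 C. Antagonism was read as decreased ONE-Glo luminescence.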

CC(C)CCC(=O)CCC(C)C
inactive: outcome [1] | outcome [2] | outcome [3] | outcome [4] | outcome [5] | outcome [6] | outcome [7] | outcome [8] | Potency [9]

COC(OC)C(C)c1ccccc1 (stereo not drawn)
inactive: outcome [1] | outcome [2] | outcome [3] | outcome [4] | outcome [5] | outcome [6] | outcome [10] | outcome [8] | Potency [9]

F[Si-2](F)(F)(F)(F)F
inactive: outcome [1] | outcome [2] | outcome [3] | outcome [4] | outcome [5] | outcome [6] | outcome [10] | outcome [8] | Potency [9]

CC(=O)OC(C(=O)c1ccccc1)c1ccccc1 (stereo not drawn)
inactive: outcome [1] | outcome [2] | outcome [3] | outcome [4] | outcome [5] | outcome [6] | outcome [7] | outcome [8] | Potency [9]

CCCCC[Si](OCC)(OCC)OCC
inactive: outcome [1] | outcome [2] | outcome [3] | outcome [4] | outcome [5] | outcome [6] | outcome [10] | outcome [8] | Potency [9]

COc1cc2c3cc1Oc1cc(ccc1O)C[C@@H]1c4c(cc(OC)c(O)c4Oc4ccc(cc4)C[C@@H]3N(C)CC2)CC[N+]1(C)C
inactive: outcome [1] | outcome [2] | outcome [3] | outcome [4] | outcome [5] | outcome [6] | outcome [10] | outcome [8] | Potency [9]

CC(=O)/C=C/c1ccco1
inactive: outcome [1] | outcome [2] | outcome [3] | outcome [4] | outcome [5] | outcome [6] | outcome [7] | outcome [8] | Potency [9]

NS(=O)(=O)c1cc2c(cc1Cl)NC(CC1CCCC1)NS2(=O)=O (stereo not drawn)
inactive: outcome [1] | outcome [2] | outcome [3] | outcome [4] | outcome [5] | outcome [6] | outcome [10] | outcome [7] | outcome [8] | Potency [9]

Nc1ccc(C(=O)OCC(O)CO)cc1 (stereo not drawn)
inactive: outcome [2] | outcome [3] | outcome [4] | outcome [5] | outcome [6] | outcome [7] | outcome [8] | Potency [9]

CCC(C)(CCC(C)C)C(=O)[O-].CCC(C)(CCC(C)C)C(=O)[O-].[Zn+2] (stereo not drawn)
inactive: outcome [1] | outcome [2] | outcome [3] | outcome [4] | outcome [5] | outcome [6] | outcome [7] | outcome [8] | Potency [9]

Cc1ccc(S(=O)(=O)NC(=O)NC2CCCCCCC2)cc1
inactive: outcome [1] | outcome [2] | outcome [3] | outcome [4] | outcome [5] | outcome [6] | outcome [10] | outcome [8] | Potency [9]

O=[Si]=O
inactive: outcome [1] | outcome [2] | outcome [3] | outcome [4] | outcome [5] | outcome [6] | outcome [7] | outcome [8] | Potency [9]

Nc1ccc(/C=C/c2ccc(N)cc2S(=O)(=O)O)c(S(=O)(=O)O)c1
inactive: viability change, negative = cytotoxic [1] 9.91% [at 0.628 µM] | activation [2] 0.561% [at 0.628 µM] | activity, negative = cytotoxic [3] 1.66% [at 0.628 µM] | activation [4] 0% [at 0.628 µM] | activity change, negative = cytotoxicity [5] 9.94% [at 0.628 µM] | activity, negative = cytotoxicity [6] -1.32% [at 0.349 µM] | activity change, negative = inhibition [10] 35.7% [at 0.35 µM] | viability change, negative = cytotoxic [7] 6.31% [at 0.29 µM] | activation [8] -7.74% [at 0.29 µM] | activation [9] 6.35% [at 0.29 µM]

CC(C)(C)NCCO
inactive: outcome [1] | outcome [2] | outcome [3] | outcome [4] | outcome [5] | outcome [7] | outcome [8] | Potency [9]

O=C1c2ccccc2-c2ccccc21
inactive: outcome [1] | outcome [2] | outcome [3] | outcome [4] | outcome [5] | outcome [10] | outcome [7] | outcome [8] | Potency [9]

C=CC(C)(O)CC/C=C(\C)CC (stereo not drawn)
inactive: outcome [1] | outcome [2] | outcome [3] | outcome [4] | outcome [5] | outcome [10] | outcome [7] | outcome [8] | Potency [9]

COCC(=O)Nc1c(I)c(C(=O)NCC(O)CO)c(I)c(C(=O)N(C)CC(O)CO)c1I (stereo not drawn)
inactive: outcome [1] | outcome [2] | outcome [3] | outcome [4] | outcome [5] | outcome [10] | outcome [8] | Potency [9]

CN(C)CCOCCN(C)CCO
inactive: outcome [1] | outcome [2] | outcome [3] | outcome [4] | outcome [5] | outcome [10] | outcome [7] | outcome [8] | Potency [9]

CCCCCCCCCCCCCC(=O)OC
inactive: outcome [1] | outcome [2] | outcome [3] | outcome [4] | outcome [5] | outcome [6] | outcome [8] | Potency [9]

O=c1[nH]c(=O)c2[nH]c(=O)[nH]c2[nH]1
inactive: viability change, negative = cytotoxic [1] 18.1% [at 6.95 µM] | activation [2] -0.0901% [at 6.95 µM] | activity, negative = cytotoxic [3] 1.31% [at 6.95 µM] | activation [4] -2.27% [at 6.95 µM] | activity change, negative = cytotoxicity [5] -24.3% [at 6.95 µM] | activity, negative = cytotoxicity [6] -0.126% [at 8.39 µM] | viability change, negative = cytotoxic [7] 10.8% [at 6.97 µM] | activation [8] -0.69% [at 6.97 µM] | activation [9] 3.02% [at 6.98 µM]
